Broadly, the residual activity is the signal under treatment as a percentage of the control signal.

The results in this text go back to ChEMBL document CHEMBL2218924, “A broad activity screen in support of a chemogenomic map for kinase signalling research and drug discovery” (Biochem J, 2013).

Experiment [1] concerns the target Death-associated protein kinase 1 (Homo sapiens) (UniProt P53355). Particulars: at 10 µM.
Experiment [2] concerns the target Death-associated protein kinase 2 (Homo sapiens) (UniProt Q9UIK4). Particulars: at 1 µM.
Experiment [3] shares this target. Particulars: at 10 µM.
Experiment [4] has as its target T1, Serine/threonine-protein kinase DCLK2 (Homo sapiens) (UniProt Q8N568).
T1 sequence (whole entry): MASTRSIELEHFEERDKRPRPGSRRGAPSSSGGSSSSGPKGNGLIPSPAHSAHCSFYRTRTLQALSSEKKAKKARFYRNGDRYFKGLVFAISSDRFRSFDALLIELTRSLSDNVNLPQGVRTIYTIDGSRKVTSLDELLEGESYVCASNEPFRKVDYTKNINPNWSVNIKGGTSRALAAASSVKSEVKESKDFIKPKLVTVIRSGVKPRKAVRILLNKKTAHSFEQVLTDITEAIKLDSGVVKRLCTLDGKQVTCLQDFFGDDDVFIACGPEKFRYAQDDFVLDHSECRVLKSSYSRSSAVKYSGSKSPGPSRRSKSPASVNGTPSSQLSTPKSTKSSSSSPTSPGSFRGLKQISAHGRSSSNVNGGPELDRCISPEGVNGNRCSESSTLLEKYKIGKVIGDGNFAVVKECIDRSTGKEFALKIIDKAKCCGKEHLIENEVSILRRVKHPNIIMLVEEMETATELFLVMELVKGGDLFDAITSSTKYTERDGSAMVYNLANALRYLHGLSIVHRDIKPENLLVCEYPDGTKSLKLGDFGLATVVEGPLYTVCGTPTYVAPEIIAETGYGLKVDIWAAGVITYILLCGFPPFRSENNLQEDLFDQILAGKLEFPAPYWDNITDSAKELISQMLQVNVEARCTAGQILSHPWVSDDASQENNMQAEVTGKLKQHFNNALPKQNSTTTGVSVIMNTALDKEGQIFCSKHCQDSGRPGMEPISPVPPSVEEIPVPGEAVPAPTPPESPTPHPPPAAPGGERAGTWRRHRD
Particulars: at 1 µM.

Experiment [5] has as its target T1, Serine/threonine-protein kinase DCLK2 (Homo sapiens). The conditions noted are these: at 10 µM.
Experiment [6] addresses T2, Discoidin domain-containing receptor 2 (Homo sapiens) (UniProt Q16832).
T2 sequence (whole entry): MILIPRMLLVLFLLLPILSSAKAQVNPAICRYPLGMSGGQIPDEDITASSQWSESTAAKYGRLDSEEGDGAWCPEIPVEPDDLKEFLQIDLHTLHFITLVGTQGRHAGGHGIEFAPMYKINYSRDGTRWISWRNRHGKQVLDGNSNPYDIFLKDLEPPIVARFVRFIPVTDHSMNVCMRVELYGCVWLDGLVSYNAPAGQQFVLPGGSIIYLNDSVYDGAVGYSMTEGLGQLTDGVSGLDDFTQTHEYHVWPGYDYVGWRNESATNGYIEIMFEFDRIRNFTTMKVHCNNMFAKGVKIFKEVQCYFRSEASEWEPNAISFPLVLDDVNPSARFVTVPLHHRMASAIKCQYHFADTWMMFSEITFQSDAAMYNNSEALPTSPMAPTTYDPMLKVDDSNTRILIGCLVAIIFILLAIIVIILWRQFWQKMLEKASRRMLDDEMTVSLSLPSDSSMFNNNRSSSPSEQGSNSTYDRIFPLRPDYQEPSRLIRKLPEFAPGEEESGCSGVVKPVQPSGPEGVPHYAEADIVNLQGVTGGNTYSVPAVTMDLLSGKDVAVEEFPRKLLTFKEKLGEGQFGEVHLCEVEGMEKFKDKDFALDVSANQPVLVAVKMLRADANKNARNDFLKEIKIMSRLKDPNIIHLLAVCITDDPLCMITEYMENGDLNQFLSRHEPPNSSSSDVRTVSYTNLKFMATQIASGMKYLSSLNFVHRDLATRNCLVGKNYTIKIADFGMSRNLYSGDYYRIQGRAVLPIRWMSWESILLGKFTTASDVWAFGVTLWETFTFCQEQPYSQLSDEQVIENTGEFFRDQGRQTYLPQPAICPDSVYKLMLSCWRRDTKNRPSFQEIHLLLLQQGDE
Particulars: at 1 µM.

Experiment [7] concerns the target T2, Discoidin domain-containing receptor 2 (Homo sapiens). The conditions noted are these: at 10 µM.
Experiment [8] addresses T3, Myotonin-protein kinase (Homo sapiens) (UniProt Q09013).
T3 sequence (whole entry): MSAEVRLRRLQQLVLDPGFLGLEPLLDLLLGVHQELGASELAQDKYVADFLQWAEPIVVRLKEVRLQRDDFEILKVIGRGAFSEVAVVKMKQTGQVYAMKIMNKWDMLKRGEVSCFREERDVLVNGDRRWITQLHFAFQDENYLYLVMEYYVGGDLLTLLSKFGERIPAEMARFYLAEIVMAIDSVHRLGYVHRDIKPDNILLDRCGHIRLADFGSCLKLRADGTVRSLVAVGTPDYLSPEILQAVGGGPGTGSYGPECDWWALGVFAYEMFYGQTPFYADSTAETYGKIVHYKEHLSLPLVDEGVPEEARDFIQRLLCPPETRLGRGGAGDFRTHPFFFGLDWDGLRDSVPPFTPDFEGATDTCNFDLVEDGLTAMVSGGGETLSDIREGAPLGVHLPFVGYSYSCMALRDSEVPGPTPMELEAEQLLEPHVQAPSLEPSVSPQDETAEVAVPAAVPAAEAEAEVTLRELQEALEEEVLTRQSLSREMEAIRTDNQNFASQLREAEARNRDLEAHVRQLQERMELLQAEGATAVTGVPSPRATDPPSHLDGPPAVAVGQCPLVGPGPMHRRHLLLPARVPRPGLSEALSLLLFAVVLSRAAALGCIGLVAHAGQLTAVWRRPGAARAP
Particulars: at 1 µM.

Experiment [9] concerns the target T3, Myotonin-protein kinase (Homo sapiens). Particulars: at 10 µM.
Experiment [10] concerns the target T4, Serine/threonine-protein kinase 17A (Homo sapiens) (UniProt Q9UEE5).
T4 sequence (whole entry): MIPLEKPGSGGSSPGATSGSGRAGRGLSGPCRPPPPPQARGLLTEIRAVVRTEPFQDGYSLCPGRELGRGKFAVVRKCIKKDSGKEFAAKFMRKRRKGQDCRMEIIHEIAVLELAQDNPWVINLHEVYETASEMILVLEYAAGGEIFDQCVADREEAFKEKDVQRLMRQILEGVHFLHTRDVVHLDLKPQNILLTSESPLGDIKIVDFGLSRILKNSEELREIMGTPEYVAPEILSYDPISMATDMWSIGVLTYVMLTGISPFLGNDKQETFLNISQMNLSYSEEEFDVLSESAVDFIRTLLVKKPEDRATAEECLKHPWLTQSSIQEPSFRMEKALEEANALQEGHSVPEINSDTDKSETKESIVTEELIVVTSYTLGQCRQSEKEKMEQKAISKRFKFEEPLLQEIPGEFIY
The conditions noted are these: at 1 µM.

Experiment [11] deals with T4, Serine/threonine-protein kinase 17A (Homo sapiens). The conditions noted are these: at 10 µM.
Experiment [12] deals with T5, Dual specificity tyrosine-phosphorylation-regulated kinase 2 (Homo sapiens) (UniProt Q92630).
T5 sequence (whole entry): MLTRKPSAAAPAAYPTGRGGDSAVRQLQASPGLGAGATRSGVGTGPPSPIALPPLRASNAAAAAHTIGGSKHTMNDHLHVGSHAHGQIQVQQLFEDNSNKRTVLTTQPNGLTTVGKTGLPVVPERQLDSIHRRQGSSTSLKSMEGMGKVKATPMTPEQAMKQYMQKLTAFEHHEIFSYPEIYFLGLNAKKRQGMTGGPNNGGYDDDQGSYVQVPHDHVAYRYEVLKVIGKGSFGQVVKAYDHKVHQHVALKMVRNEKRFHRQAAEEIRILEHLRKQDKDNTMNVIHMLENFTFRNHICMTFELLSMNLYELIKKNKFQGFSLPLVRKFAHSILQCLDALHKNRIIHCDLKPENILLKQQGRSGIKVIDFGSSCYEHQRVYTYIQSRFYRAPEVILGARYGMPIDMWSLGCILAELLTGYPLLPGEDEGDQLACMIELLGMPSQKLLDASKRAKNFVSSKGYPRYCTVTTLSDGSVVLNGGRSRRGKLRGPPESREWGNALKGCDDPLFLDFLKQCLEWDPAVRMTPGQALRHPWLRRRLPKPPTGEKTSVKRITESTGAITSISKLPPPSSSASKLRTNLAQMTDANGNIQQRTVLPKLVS
The conditions noted are these: at 1 µM.

For experiment [13], the target named is T5, Dual specificity tyrosine-phosphorylation-regulated kinase 2 (Homo sapiens). Particulars: at 10 µM.
For experiment [14], the target named is T6, Ephrin type-A receptor 1 (Homo sapiens) (UniProt P21709).
T6 sequence (whole entry): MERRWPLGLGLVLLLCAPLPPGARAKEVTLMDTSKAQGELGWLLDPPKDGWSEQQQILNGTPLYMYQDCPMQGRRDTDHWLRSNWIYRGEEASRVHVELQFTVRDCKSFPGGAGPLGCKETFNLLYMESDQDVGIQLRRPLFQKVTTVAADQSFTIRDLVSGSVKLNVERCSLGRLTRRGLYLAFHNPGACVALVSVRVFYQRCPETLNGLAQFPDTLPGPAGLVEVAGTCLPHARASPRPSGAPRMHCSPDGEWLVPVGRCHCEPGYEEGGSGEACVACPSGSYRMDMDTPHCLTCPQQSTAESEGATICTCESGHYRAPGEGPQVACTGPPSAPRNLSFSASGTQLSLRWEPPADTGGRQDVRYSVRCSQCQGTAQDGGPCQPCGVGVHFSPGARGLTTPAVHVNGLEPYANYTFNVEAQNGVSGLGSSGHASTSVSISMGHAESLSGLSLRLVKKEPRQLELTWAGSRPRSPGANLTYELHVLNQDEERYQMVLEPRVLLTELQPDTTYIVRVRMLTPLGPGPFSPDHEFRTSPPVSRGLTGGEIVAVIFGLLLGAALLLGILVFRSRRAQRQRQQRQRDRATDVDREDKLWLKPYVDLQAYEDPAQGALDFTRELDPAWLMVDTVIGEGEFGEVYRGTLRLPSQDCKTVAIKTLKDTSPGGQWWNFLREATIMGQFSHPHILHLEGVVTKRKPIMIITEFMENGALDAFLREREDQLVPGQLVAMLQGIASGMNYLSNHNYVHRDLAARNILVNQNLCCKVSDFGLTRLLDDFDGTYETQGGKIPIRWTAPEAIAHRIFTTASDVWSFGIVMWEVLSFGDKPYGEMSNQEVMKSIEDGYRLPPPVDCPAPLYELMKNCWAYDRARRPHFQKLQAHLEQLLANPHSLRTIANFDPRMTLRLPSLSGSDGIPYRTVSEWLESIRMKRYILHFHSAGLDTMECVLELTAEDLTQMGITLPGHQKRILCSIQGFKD
The conditions noted are these: at 1 µM.

Experiment [15] addresses T6, Ephrin type-A receptor 1 (Homo sapiens). Particulars: at 10 µM.
The target in experiment [16] is Ephrin type-A receptor 2 (Homo sapiens) (UniProt P29317). The conditions noted are these: at 1 µM.
Ephrin type-A receptor 2 (Homo sapiens), sequence (P29317 whole entry): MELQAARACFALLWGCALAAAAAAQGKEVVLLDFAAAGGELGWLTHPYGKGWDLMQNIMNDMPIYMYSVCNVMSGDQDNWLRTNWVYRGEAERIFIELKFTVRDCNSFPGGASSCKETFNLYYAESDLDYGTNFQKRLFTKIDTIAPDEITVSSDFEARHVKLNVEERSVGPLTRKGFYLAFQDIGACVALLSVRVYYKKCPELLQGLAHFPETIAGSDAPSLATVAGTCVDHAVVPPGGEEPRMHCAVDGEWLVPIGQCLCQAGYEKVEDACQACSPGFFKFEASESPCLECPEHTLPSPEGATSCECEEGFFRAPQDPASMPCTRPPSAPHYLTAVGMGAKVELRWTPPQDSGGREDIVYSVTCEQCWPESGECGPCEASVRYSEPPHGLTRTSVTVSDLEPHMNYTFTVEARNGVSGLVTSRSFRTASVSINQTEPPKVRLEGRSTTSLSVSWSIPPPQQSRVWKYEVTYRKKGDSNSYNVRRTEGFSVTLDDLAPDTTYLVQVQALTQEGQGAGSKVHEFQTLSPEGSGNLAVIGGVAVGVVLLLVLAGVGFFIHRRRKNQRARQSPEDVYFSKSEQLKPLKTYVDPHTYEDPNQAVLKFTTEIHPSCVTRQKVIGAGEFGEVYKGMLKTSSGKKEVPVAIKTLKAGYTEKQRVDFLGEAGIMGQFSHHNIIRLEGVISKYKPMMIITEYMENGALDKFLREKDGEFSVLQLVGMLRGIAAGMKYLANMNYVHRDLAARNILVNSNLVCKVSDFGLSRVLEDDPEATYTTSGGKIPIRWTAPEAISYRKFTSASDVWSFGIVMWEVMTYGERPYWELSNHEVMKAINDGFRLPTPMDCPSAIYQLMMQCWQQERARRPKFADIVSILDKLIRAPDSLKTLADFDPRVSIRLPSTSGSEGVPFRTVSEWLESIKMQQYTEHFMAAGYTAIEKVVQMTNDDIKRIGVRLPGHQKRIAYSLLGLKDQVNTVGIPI
Experiment [17] shares this target. Particulars: at 10 µM.
Experiment [18] has as its target T7, Ephrin type-A receptor 3 (Homo sapiens) (UniProt P29320).
T7 sequence (whole entry): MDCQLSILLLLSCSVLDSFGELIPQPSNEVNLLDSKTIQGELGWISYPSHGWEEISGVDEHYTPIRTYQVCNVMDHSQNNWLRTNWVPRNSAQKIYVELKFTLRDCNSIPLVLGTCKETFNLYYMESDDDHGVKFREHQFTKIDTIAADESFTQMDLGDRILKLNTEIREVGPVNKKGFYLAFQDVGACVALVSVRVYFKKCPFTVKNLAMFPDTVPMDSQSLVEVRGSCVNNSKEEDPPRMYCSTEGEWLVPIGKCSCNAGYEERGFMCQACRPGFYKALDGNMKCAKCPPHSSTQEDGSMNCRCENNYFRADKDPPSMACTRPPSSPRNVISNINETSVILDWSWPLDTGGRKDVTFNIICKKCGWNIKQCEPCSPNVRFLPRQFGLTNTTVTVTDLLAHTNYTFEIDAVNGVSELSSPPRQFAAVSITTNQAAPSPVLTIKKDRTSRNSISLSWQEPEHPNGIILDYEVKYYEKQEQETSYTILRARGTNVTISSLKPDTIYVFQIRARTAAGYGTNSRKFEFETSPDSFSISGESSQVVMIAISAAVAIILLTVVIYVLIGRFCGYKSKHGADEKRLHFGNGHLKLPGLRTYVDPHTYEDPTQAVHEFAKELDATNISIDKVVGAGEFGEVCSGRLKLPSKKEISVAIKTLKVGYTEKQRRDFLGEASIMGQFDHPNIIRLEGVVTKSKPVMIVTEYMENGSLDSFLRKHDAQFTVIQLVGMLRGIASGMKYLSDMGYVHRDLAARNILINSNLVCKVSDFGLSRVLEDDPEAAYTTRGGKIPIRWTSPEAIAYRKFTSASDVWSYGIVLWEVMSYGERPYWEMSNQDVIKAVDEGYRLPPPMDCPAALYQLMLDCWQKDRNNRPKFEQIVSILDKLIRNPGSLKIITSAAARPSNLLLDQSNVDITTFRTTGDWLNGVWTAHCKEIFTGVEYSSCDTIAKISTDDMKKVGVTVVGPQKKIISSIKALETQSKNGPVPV
The conditions noted are these: at 1 µM.

Structures are written as SMILES.

Death-associated protein kinase 2 (Homo sapiens), sequence (Q9UIK4 whole entry, looked up): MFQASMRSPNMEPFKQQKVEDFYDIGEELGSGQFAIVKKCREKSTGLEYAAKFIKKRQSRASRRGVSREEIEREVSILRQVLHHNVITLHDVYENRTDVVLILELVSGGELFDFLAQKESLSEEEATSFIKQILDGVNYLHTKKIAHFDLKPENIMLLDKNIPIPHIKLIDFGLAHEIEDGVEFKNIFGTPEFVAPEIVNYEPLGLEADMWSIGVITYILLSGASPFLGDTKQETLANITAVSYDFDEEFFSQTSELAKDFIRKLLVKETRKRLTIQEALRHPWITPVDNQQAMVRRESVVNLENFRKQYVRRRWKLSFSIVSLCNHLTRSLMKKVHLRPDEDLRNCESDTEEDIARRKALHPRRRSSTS
Death-associated protein kinase 1 (Homo sapiens), sequence (P53355 whole entry, looked up): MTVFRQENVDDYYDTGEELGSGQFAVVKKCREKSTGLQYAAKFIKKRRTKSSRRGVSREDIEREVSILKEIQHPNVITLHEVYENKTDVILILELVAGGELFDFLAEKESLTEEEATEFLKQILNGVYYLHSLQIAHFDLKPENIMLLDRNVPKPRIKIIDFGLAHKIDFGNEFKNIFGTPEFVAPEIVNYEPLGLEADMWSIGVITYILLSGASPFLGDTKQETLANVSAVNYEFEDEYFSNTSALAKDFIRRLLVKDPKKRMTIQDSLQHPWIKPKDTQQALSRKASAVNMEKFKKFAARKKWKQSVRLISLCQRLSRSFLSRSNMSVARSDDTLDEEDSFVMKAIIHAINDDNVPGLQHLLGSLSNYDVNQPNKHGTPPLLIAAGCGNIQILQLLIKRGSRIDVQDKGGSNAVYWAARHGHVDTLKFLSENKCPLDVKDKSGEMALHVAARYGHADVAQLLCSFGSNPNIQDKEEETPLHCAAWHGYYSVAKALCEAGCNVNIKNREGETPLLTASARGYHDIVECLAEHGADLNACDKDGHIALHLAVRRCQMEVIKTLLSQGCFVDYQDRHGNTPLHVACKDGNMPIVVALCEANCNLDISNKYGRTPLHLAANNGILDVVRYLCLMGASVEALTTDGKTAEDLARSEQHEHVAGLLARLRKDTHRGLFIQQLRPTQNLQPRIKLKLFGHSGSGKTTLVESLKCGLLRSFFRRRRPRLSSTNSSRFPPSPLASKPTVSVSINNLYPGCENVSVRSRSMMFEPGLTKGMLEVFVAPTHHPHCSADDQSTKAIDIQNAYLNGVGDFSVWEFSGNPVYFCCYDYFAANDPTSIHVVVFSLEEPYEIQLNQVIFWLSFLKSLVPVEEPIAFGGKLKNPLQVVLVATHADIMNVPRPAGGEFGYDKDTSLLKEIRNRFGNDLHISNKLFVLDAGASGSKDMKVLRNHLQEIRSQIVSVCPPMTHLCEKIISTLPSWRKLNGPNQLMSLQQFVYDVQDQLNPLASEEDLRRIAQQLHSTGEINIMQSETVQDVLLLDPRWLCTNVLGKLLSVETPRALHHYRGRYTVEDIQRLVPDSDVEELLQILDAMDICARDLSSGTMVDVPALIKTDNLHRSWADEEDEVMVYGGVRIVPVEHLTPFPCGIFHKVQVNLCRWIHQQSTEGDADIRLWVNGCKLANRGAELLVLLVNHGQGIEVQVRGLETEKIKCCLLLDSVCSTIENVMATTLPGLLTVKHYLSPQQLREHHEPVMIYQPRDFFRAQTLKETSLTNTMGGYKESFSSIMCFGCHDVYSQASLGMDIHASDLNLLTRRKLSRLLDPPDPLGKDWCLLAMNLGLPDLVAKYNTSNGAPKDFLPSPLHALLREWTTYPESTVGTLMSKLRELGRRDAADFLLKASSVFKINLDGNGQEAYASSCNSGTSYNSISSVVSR

With `O=c1c2ccccc2[nH]c(=S)n1CCN1CCC(=C(c2ccc(F)cc2)c2ccc(F)cc2)CC1`, the residual activity in experiment [1] turned out to be 62%; in [2], 109%; in [3], 104%; in experiment [4], 91%; in [5], 79%; in [6], 104%. Besides, the residual activity in experiment [7] is 87%; in [8], 105%; in experiment [9], 108%; in experiment [10], 71%; in experiment [11] it was 90%; in experiment [12] it was 102%. Moreover, the residual activity is 96% in [13]; 95% in experiment [14]; 89% in experiment [15]; 116% in experiment [16]; 100% in [17]; 109% in [18].
Consider `O=C(O)c1ccc2c3c1cccc3c(=O)n1c3ccccc3nc21`, for which the residual activity in [1] came to 47%; in experiment [2], 31%; in experiment [3], 1%; in experiment [4] it was 117%; in experiment [5] it was 68%; in [6], 99%. For the same molecule, the residual activity in experiment [7] came out at 101%; in experiment [8], 92%; in [9], 83%; in experiment [10], 42%; in [11], 13%; in [12] it was 54%. For the same molecule, the residual activity in experiment [13] is 11%; in experiment [14], 103%; in experiment [15] it was 89%; in [16], 88%; in [17], 102%; in [18] it was 103%.
